# Assay results as given in PubChem BioAssay AID1159580 (chemical genetic matrix, 2015).
# The campaign covered roughly 5,500 compounds. About 2,000 (36%) were called active. Another 18% or so got no clear call; they are omitted. Some of the results follow. Values without a mark were called inactive. Cut-off read from the data, not from the text of the source: active = normalized growth mostly below about 0.91 (no sharp cut-off); inconclusive = no clear call, values can overlap the other calls; inactive = mostly above about 0.92.
# Assay: chemical genetic growth profiling, strain panel (AID 1159580);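 note: tested at 20 µM; growth read once vehicle control cultures reached saturation at 30 °C; 1 = growth at the plate median or of vehicle wells; lower values mean less growth of the strain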
# Conditions: S. cerevisiae deletion strains, growth OD
# [1] = locus YAL040C, strain CLN3, stronger effect = lower value
# [2] = locus YCL061C, strain MRC1 (second series), stronger effect = lower value
# [3] = locus YDR363W, strain ESC2, stronger effect = lower value
# [4] = locus YER002W, strain NOP16, stronger effect = lower value
# [5] = locus YGR078C, strain PAC10, stronger effect = lower value
# [6] = locus YJR075W, strain HOC1, stronger effect = lower value
# [7] = locus YMR263W, strain SAP30, stronger effect = lower value
# [8] = locus YMR307W, strain GAS1, stronger effect = lower value
# [9] = locus YNL128W, strain TEP1, stronger effect = lower value
# [10] = locus YNL175C, strain NOP13, stronger effect = lower value
# [11] = locus YNL197C, strain WHI3, stronger effect = lower value
# [12] = locus YNL224C, strain SQS1, stronger effect = lower value
# [13] = locus YNL322C, strain KRE1, stronger effect = lower value
# [14] = locus YOR083W, strain WHI5 (second series), stronger effect = lower value
# [15] = locus YAR019C, strain CDC15, stronger effect = lower value
# [16] = locus YBL105C, strain PKC1, stronger effect = lower value
# [17] = locus YBR135W, strain CKS1, stronger effect = lower value
# [18] = locus YBR136W, strain MEC1, stronger effect = lower value
# [19] = locus YBR160W, strain CDC28, stronger effect = lower value
# [20] = locus YDL017W, strain CDC7, stronger effect = lower value
# [21] = locus YDL028C, strain MPS1, stronger effect = lower value
# [22] = locus YDL101C, strain DUN1, stronger effect = lower value
# [23] = locus YDL108W, strain KIN28, stronger effect = lower value
# [24] = locus YDL132W, strain cdc53, stronger effect = lower value
# [25] = locus YDL214C, strain PRR2, stronger effect = lower value
# [26] = locus YDR052C, strain DBF4, stronger effect = lower value
# [27] = locus YDR054C, strain cdc34, stronger effect = lower value
# [28] = locus YDR226W, strain ADK1, stronger effect = lower value
# [29] = locus YDR477W, strain SNF1, stronger effect = lower value
# [30] = locus YER123W, strain YCK3, stronger effect = lower value
# [31] = locus YER133W, strain GLC7, stronger effect = lower value
# [32] = locus YFL009W, strain cdc4, stronger effect = lower value
# [33] = locus YFL029C, strain CAK1, stronger effect = lower value
# [34] = locus YFR003C, strain YPI1, stronger effect = lower value
# [35] = locus YFR019W, strain FAB1, stronger effect = lower value
# [36] = locus YFR028C, strain CDC14, stronger effect = lower value
# [37] = locus YGR040W, strain KSS1, stronger effect = lower value
# [38] = locus YGR052W, strain FMP48, stronger effect = lower value
# [39] = locus YGR092W, strain DBF2, stronger effect = lower value
# [40] = locus YHR030C, strain SLT2, stronger effect = lower value
# [41] = locus YHR079C, strain IRE1, stronger effect = lower value
# [42] = locus YHR082C, strain KSP1, stronger effect = lower value
# [43] = locus YHR205W, strain SCH9, stronger effect = lower value
# [44] = locus YIL147C, strain SLN1, stronger effect = lower value
# [45] = locus YJL095W, strain BCK1, stronger effect = lower value
# [46] = locus YJL128C, strain PBS2, stronger effect = lower value
# [47] = locus YJL157C, strain FAR1, stronger effect = lower value
# [48] = locus YJR016C, strain ILV3, stronger effect = lower value
# [49] = locus YJR066W, strain TOR1 (second series), stronger effect = lower value
# [50] = locus YJR066W, strain TOR1, stronger effect = lower value
# [51] = locus YKL048C, strain ELM1, stronger effect = lower value
# [52] = locus YKL067W, strain YNK1, stronger effect = lower value
# [53] = locus YKL101W, strain HSL1, stronger effect = lower value
# [54] = locus YKL193C, strain SDS22, stronger effect = lower value
# [55] = locus YKL203C, strain TOR2, stronger effect = lower value
# [56] = locus YLR113W, strain HOG1, stronger effect = lower value
# [57] = locus YLR133W, strain CKI1, stronger effect = lower value
# [58] = locus YLR403W, strain SFP1, stronger effect = lower value
# [59] = locus YML070W, strain DAK1, stronger effect = lower value
# [60] = locus YMR001C, strain CDC5, stronger effect = lower value
# [61] = locus YMR205C, strain PFK2 (second series), stronger effect = lower value
# [62] = locus YMR277W, strain FCP1, stronger effect = lower value
# [63] = locus YNL006W, strain LST8, stronger effect = lower value
# [64] = locus YNL020C, strain ARK1, stronger effect = lower value
# [65] = locus YNL161W, strain CBK1, stronger effect = lower value
# [66] = locus YNL183C, strain NPR1, stronger effect = lower value
# [67] = locus YNL207W, strain RIO2, stronger effect = lower value
# [68] = locus YNL222W, strain SSU72, stronger effect = lower value
# [69] = locus YNL307C, strain MCK1 (second series), stronger effect = lower value
# [70] = locus YOL078W, strain AVO1, stronger effect = lower value
# [71] = locus YOL136C, strain PFK27, stronger effect = lower value
# [72] = locus YOR061W, strain CKA2, stronger effect = lower value
# [73] = locus YOR119C, strain RIO1, stronger effect = lower value
# [74] = locus YOR231W, strain MKK1, stronger effect = lower value
# [75] = locus YOR329C, strain SCD5, stronger effect = lower value
# [76] = locus YPL031C, strain PHO85, stronger effect = lower value
# [77] = locus YPL153C, strain RAD53, stronger effect = lower value
# [78] = locus YPL204W, strain HRR25, stronger effect = lower value
# [79] = locus YPL209C, strain IPL1, stronger effect = lower value
# [80] = locus YPL256C, strain CLN2, stronger effect = lower value
# [81] = locus YPR025C, strain CCL1, stronger effect = lower value
# [82] = locus YPR106W, strain ISR1, stronger effect = lower value
# [83] = locus YPR111W, strain DBF20, stronger effect = lower value
# [84] = strain NNK1, stronger effect = lower value
# [85] = strain TSCII, stronger effect = lower value
smiles,measurement,setting,value
CCCN1CCCC2Cc3[nH]ncc3CC21 (stereo not given),normalized growth,[1],0.972
same,normalized growth,[2],1
same,normalized growth,"locus YDR150W, strain NUM1, stronger effect = lower value",0.995
same,normalized growth,[3],1.02
same,normalized growth,[4],0.992
same,normalized growth,[5],0.997
same,normalized growth,"locus YGR229C, strain SMI1, stronger effect = lower value",0.989
same,normalized growth,[6],1
same,normalized growth,[7],0.997
same,normalized growth,[8],0.992
same,normalized growth,[9],0.989
same,normalized growth,"locus YNL153C, strain GIM3, stronger effect = lower value",1.1
same,normalized growth,[10],0.994
same,normalized growth,[11],0.992
same,normalized growth,[12],0.98
same,normalized growth,[13],1.02
same,normalized growth,[14],0.986
same,normalized growth,"locus YPL241C, strain CIN2, stronger effect = lower value",1
CC(C)NP(=O)(NC(C)C)OP(=O)(NC(C)C)NC(C)C,normalized growth,[1],0.983
same,normalized growth,[2],1
same,normalized growth,[3],0.998
same,normalized growth,[4],0.995
same,normalized growth,[5],0.991
same,normalized growth,[6],1.01
same,normalized growth,[7],0.991
same,normalized growth,[8],0.995
same,normalized growth,[9],0.99
same,normalized growth,[10],0.991
same,normalized growth,[11],0.995
same,normalized growth,[12],0.991
same,normalized growth,[13],1.01
same,normalized growth,[14],0.991
same,normalized growth,"locus YPL055C, strain LGE1, stronger effect = lower value",1.01
Cc1csc2ncnc(N3CCN(C(=O)Nc4ccc(SC(F)(F)F)cc4)CC3)c12,normalized growth,[15],1.01
same,normalized growth,[16],0.991
same,normalized growth,[17],0.999
same,normalized growth,[18],1
same,normalized growth,[19],0.979
same,normalized growth,[20],0.982
same,normalized growth,[21],0.994
same,normalized growth,[22],1
same,normalized growth,[23],0.995
same,normalized growth,[24],1
same,normalized growth,[25],0.908
same,normalized growth,[26],0.988
same,normalized growth,[27],0.993
same,normalized growth,[28],1
same,normalized growth,[29],0.937
same,normalized growth,[30],0.902
same,normalized growth,[31],0.912
same,normalized growth,[32],1.01
same,normalized growth,[33],1
same,normalized growth,[34],1.01
same,normalized growth,[35],0.918
same,normalized growth,[36],0.994
same,normalized growth,[37],0.925
same,normalized growth,[38],0.963
same,normalized growth,[39],0.867
same,normalized growth,[40],0.818 (active)
same,normalized growth,[41],0.866
same,normalized growth,[42],0.947
same,normalized growth,[43],0.927
same,normalized growth,[44],0.987
same,normalized growth,[45],0.868
same,normalized growth,[46],0.972
same,normalized growth,[47],0.88
same,normalized growth,[48],0.994
same,normalized growth,[49],0.65
same,normalized growth,[50],0.915
same,normalized growth,[51],0.931
same,normalized growth,[52],0.915
same,normalized growth,[53],0.903
same,normalized growth,[54],1
same,normalized growth,[55],0.977
same,normalized growth,[56],0.806 (active)
same,normalized growth,[57],0.909
same,normalized growth,[58],0.905
same,normalized growth,[59],0.886
same,normalized growth,[60],0.999
same,normalized growth,[61],0.903
same,normalized growth,[62],1
same,normalized growth,[63],0.997
same,normalized growth,[64],0.898
same,normalized growth,[65],1
same,normalized growth,[66],0.895
same,normalized growth,[67],0.987
same,normalized growth,[68],1
same,normalized growth,[69],0.866
same,normalized growth,[70],0.996
same,normalized growth,[71],0.869
same,normalized growth,[72],0.864
same,normalized growth,[73],0.967
same,normalized growth,[74],0.825
same,normalized growth,[75],1
same,normalized growth,[76],0.915
same,normalized growth,[77],0.914
same,normalized growth,[78],0.9
same,normalized growth,[79],1
same,normalized growth,[80],0.845 (active)
same,normalized growth,[81],0.998
same,normalized growth,[82],0.988
same,normalized growth,[83],0.987
same,normalized growth,[84],0.993
same,normalized growth,[85],0.983
Cc1csc2ncnc(N3CCN(C(=S)Nc4ccc(C(F)(F)F)cc4)CC3)c12,normalized growth,[15],0.995
same,normalized growth,[16],0.987
same,normalized growth,[17],0.985
same,normalized growth,[18],1
same,normalized growth,[19],0.998
same,normalized growth,[20],1
same,normalized growth,[21],0.996
same,normalized growth,[22],0.985
same,normalized growth,[23],0.993
same,normalized growth,[24],0.996
same,normalized growth,[25],0.945
same,normalized growth,[26],1
same,normalized growth,[27],0.965
same,normalized growth,[28],0.994
same,normalized growth,[29],0.999
same,normalized growth,[30],0.926
same,normalized growth,[31],0.964
same,normalized growth,[32],0.99
same,normalized growth,[33],0.983
same,normalized growth,[34],0.996
same,normalized growth,[35],0.958
same,normalized growth,[36],0.993
same,normalized growth,[37],0.978
same,normalized growth,[38],0.999
same,normalized growth,[39],0.922
same,normalized growth,[40],0.919
same,normalized growth,[41],0.982
same,normalized growth,[42],1.02
same,normalized growth,[43],0.908
same,normalized growth,[44],1.01
same,normalized growth,[45],0.938
same,normalized growth,[46],0.92
same,normalized growth,[47],0.942
same,normalized growth,[48],0.995
same,normalized growth,[49],0.908
same,normalized growth,[50],1.02
same,normalized growth,[51],0.979
same,normalized growth,[52],0.968
same,normalized growth,[53],0.959
same,normalized growth,[54],0.996
same,normalized growth,[55],1.01
same,normalized growth,[56],0.816 (active)
same,normalized growth,[57],0.95
same,normalized growth,[58],0.955
same,normalized growth,[59],0.94
same,normalized growth,[60],0.999
same,normalized growth,[61],0.954
same,normalized growth,[62],0.986
same,normalized growth,[63],0.989
same,normalized growth,[64],0.949
same,normalized growth,[65],0.997
same,normalized growth,[66],0.987
same,normalized growth,[67],0.991
same,normalized growth,[68],0.986
same,normalized growth,[69],0.958
same,normalized growth,[70],0.989
same,normalized growth,[71],0.933
same,normalized growth,[72],0.94
same,normalized growth,[73],1.01
same,normalized growth,[74],0.909
same,normalized growth,[75],0.998
same,normalized growth,[76],0.982
same,normalized growth,[77],0.932
same,normalized growth,[78],0.963
same,normalized growth,[79],0.977
same,normalized growth,[80],0.91
same,normalized growth,[81],0.984
same,normalized growth,[82],0.979
same,normalized growth,[83],0.978
same,normalized growth,[84],0.988
same,normalized growth,[85],1
